Results reported in article PMC7862700, “An all-to-all approach to the identification of sequence-specific readers for epigenetic DNA modifications on cytosine”.

How the values were obtained:
Experiment in all cases: DAPPL (digital affinity profiling via proximity ligation, sequencing); 10 mM Tris-HCl pH 7.5, 50 mM NaCl, 1 mM DTT, 4% glycerol, room temperature, 30 min; GST-TFs on glutathione beads, 16-mer random dsDNA library, 0.1% formaldehyde crosslink after washing; high values mean tight binding
[1] = target: T1, FLI1 (Homo sapiens, UniProt Q01543 1-452); details: protein: recombinant; tags: N-terminal GST; dsDNA, one strand shown
T1 sequence: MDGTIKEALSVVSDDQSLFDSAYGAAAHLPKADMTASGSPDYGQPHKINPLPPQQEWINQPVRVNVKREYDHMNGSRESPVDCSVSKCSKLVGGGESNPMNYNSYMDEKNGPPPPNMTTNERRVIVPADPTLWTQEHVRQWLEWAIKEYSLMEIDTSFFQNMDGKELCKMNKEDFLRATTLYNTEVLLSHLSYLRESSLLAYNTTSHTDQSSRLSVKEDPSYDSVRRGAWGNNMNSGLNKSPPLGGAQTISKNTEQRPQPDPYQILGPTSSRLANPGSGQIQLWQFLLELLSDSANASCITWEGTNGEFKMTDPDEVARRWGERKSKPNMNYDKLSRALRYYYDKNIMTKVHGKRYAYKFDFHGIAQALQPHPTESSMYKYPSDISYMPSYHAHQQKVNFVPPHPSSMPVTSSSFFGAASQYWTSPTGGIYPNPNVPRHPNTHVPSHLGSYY
In short: (§1)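 Pools of DNA-barcoded human transcription factors, expressed in yeast as GST fusions on glutathione beads and combined with a tag-only sample, were incubated with 200 nmole of a 16-mer random double-stranded DNA library. Incubation took 30 min at room temperature in Tris/NaCl/DTT/glycerol buffer and was followed by washing, 0.1% formaldehyde crosslinking, proximity ligation (BsaI/T4 ligase, 1 h, 37 °C), PCR amplification and sequencing on an Illumina NextSeq500. Binding signal is the ratio of a hexamer's read frequency for a factor to its frequency for the tag-only sample.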

[2] = target: T2, ELK1 (Homo sapiens, UniProt P19419 1-428); details: protein: recombinant; tags: N-terminal GST; dsDNA, one strand shown
T2 sequence: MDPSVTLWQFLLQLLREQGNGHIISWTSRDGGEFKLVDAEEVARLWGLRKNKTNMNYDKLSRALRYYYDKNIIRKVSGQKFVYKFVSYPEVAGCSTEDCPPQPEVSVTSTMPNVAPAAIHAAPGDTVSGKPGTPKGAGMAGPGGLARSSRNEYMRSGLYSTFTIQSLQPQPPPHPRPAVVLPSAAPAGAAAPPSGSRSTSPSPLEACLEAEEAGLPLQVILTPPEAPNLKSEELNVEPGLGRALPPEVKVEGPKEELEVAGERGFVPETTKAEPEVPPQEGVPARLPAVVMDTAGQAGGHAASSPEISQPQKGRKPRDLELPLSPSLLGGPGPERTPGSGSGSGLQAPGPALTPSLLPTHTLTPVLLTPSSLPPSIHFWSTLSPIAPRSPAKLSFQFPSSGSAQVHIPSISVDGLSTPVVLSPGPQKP
In short: as §1

[3] = target: T3, GABPA (Homo sapiens, UniProt Q06546 1-454); details: protein: recombinant; tags: N-terminal GST; dsDNA, one strand shown
T3 sequence: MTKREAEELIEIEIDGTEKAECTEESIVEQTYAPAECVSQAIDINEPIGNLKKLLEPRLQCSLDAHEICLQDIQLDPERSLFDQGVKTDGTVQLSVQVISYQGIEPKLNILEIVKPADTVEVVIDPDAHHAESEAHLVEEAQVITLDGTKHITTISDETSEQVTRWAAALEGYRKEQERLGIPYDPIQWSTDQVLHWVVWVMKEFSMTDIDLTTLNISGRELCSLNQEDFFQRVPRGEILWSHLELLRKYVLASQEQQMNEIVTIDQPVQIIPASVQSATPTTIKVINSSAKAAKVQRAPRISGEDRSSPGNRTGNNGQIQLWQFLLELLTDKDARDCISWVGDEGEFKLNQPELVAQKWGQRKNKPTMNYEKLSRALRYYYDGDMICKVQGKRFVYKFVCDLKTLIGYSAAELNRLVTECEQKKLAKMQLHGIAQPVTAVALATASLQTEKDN
In short: as §1

[4] = target: T4, ERG (Homo sapiens, UniProt P11308 1-479); details: protein: recombinant; tags: N-terminal GST; dsDNA, one strand shown
T4 sequence: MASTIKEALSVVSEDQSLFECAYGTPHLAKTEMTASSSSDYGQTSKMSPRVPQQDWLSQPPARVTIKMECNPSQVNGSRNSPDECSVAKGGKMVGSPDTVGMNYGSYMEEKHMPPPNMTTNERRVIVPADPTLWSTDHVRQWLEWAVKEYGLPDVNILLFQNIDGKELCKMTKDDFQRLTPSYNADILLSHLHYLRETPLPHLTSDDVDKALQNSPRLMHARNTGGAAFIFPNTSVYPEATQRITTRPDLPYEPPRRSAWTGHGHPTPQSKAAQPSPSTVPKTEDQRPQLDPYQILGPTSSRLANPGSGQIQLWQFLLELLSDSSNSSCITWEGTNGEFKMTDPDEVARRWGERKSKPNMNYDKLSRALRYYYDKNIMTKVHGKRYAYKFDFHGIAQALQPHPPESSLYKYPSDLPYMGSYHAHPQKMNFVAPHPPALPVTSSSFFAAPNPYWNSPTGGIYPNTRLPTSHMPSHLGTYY
In short: as §1

[5] = target: ELF1 (Homo sapiens, UniProt P32519 1-619); details: protein: recombinant; tags: N-terminal GST; dsDNA, one strand shown
In short: as §1

[6] = target: T5, EHF (Homo sapiens, UniProt Q9NZC4 1-300); details: protein: recombinant; tags: N-terminal GST; dsDNA, one strand shown
T5 sequence: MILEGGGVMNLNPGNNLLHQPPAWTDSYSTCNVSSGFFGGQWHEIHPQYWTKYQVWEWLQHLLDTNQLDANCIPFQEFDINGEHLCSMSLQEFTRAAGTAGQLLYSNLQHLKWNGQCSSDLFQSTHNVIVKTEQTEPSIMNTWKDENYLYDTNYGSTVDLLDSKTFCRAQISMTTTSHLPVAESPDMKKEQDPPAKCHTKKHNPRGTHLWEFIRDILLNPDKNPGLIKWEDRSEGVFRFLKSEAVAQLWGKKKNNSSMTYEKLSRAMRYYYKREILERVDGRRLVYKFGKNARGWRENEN
In short: as §1

[7] = target: SPI1 (Homo sapiens, UniProt P17947 1-270); details: protein: recombinant; tags: N-terminal GST; dsDNA, one strand shown
In short: as §1

[8] = target: SPIB (Homo sapiens, UniProt Q01892 1-262); details: protein: recombinant; tags: N-terminal GST; dsDNA, one strand shown
In short: as §1

[9] = target: T6, ELK3 (Homo sapiens, UniProt P41970 1-407); details: protein: recombinant; tags: N-terminal GST; dsDNA, one strand shown
T6 sequence: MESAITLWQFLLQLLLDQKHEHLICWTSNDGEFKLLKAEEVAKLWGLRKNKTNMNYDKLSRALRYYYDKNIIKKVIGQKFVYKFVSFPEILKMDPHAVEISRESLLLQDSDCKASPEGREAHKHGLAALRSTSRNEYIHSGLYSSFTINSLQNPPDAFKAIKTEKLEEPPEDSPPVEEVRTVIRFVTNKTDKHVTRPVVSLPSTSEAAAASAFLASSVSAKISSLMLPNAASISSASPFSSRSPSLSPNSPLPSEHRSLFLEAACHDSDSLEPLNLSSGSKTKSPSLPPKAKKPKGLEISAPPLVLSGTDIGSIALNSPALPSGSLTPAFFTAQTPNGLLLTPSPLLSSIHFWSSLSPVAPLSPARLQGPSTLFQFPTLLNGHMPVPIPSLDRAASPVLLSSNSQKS
In short: as §1

[10] = target: T7, FEV (Homo sapiens, UniProt Q99581 1-238); details: protein: recombinant; tags: N-terminal GST; dsDNA, one strand shown
T7 sequence: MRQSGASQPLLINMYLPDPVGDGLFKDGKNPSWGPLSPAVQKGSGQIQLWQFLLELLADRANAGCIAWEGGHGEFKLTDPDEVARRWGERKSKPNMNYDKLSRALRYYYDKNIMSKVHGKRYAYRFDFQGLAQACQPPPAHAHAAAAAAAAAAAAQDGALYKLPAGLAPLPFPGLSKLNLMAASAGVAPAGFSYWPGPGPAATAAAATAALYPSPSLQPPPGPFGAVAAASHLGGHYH
In short: as §1

[11] = target: ETV5 (Homo sapiens, UniProt P41161 1-510); details: protein: recombinant; tags: N-terminal GST; dsDNA, one strand shown
In short: as §1

[12] = target: HSF1 (Homo sapiens, UniProt Q00613 1-529); details: protein: recombinant; tags: N-terminal GST; chain copies: 3; dsDNA, one strand shown
In short: as §1

[13] = target: T8, SPIC (Homo sapiens, UniProt Q8N5J4 1-248); details: protein: recombinant; tags: N-terminal GST; dsDNA, one strand shown
T8 sequence: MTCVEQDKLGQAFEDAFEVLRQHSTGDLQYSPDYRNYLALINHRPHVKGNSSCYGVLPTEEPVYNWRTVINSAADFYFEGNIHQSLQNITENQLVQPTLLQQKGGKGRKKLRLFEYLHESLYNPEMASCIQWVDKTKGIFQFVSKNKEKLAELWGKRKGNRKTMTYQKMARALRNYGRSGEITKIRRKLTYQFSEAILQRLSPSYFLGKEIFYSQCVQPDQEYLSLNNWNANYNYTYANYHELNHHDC
In short: as §1

[14] = target: ELF4 (Homo sapiens, UniProt Q99607 1-663); details: protein: recombinant; tags: N-terminal GST; dsDNA, one strand shown
In short: as §1

[15] = target: T9, ELK4 (Homo sapiens, UniProt P28324-2 1-405); details: protein: recombinant; tags: N-terminal GST; dsDNA, one strand shown
T9 sequence: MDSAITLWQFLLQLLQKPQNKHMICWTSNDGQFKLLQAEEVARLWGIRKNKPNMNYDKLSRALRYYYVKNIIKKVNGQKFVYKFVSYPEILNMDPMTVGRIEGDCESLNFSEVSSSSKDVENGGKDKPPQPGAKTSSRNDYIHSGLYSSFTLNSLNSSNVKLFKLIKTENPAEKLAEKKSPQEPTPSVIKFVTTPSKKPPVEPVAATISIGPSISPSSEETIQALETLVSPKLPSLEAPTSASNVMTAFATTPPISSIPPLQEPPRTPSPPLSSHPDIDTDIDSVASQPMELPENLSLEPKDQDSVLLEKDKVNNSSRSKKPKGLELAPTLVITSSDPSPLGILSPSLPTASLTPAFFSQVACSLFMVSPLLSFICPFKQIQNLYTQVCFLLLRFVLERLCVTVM
In short: as §1

[16] = target: T10, ETV2 (Homo sapiens, UniProt O00321 1-342); details: protein: recombinant; tags: N-terminal GST; dsDNA, one strand shown
T10 sequence: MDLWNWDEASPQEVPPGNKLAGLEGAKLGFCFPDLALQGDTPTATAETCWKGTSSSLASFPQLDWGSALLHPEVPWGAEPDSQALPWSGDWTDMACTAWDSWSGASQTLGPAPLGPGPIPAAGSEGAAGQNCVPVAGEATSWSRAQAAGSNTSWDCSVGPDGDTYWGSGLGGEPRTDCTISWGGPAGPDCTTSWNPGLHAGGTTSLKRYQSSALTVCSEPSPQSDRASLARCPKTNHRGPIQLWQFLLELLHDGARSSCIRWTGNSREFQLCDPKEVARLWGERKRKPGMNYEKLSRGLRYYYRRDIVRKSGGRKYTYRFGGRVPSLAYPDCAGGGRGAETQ
In short: as §1

[17] = target: T11, ELF3 (Homo sapiens, UniProt P78545 1-371); details: protein: recombinant; tags: N-terminal GST; dsDNA, one strand shown
T11 sequence: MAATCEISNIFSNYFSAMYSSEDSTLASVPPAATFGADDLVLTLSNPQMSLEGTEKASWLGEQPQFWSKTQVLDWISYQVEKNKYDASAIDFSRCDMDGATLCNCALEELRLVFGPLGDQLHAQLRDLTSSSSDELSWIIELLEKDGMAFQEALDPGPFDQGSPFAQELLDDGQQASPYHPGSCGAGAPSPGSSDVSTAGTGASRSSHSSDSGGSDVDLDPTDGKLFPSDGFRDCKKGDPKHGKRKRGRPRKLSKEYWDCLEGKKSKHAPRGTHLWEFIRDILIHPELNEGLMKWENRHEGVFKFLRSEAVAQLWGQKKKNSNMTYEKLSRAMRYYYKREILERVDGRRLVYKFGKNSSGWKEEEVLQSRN
In short: as §1

[18] = target: CRX (Homo sapiens, UniProt O43186 1-299); details: protein: recombinant; tags: N-terminal GST; dsDNA, one strand shown
In short: as §1

[19] = target: ETV1 (Homo sapiens, UniProt P50549 1-477); details: protein: recombinant; tags: N-terminal GST; dsDNA, one strand shown
In short: as §1

Chain of ELF4 (Q99607 whole entry): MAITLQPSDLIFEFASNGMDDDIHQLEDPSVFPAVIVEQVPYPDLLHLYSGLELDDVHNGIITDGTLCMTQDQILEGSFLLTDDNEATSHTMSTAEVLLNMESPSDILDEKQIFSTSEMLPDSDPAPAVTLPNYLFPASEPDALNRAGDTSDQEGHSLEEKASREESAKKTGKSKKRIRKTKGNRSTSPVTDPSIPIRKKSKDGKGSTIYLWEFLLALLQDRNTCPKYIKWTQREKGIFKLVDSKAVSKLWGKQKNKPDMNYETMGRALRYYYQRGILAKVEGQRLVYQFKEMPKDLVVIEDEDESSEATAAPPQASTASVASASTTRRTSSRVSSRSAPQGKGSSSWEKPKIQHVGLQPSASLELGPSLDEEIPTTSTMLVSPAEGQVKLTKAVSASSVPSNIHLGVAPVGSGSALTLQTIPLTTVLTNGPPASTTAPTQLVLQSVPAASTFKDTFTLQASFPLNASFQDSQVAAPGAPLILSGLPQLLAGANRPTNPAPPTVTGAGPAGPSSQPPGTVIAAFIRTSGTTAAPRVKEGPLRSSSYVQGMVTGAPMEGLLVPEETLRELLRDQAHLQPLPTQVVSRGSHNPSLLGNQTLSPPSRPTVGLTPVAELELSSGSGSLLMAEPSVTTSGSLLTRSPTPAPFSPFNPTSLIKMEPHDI
Chain of CRX (O43186 whole entry): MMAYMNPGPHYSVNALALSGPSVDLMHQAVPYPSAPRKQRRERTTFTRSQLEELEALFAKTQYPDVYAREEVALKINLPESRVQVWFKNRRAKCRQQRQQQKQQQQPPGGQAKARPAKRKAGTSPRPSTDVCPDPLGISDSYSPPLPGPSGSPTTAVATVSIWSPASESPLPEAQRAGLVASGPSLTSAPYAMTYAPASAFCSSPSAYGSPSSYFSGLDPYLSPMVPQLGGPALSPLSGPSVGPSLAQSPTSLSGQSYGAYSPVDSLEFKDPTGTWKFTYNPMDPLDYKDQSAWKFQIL
Chain of ETV5 (P41161 whole entry): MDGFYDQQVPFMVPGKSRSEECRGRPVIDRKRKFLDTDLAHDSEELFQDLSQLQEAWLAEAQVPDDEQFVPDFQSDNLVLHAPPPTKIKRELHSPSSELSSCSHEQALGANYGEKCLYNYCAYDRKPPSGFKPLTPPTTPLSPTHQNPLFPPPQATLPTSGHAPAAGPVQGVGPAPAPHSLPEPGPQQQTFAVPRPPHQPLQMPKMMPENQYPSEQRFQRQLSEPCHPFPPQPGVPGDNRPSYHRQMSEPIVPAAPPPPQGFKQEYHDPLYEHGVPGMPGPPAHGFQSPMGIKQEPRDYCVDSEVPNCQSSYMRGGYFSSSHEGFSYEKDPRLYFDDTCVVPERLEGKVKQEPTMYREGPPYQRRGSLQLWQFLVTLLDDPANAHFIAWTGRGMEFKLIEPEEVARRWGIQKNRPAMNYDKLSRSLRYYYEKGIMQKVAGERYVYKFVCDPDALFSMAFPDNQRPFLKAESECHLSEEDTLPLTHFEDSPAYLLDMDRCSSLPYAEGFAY
Chain of ELF1 (P32519 whole entry): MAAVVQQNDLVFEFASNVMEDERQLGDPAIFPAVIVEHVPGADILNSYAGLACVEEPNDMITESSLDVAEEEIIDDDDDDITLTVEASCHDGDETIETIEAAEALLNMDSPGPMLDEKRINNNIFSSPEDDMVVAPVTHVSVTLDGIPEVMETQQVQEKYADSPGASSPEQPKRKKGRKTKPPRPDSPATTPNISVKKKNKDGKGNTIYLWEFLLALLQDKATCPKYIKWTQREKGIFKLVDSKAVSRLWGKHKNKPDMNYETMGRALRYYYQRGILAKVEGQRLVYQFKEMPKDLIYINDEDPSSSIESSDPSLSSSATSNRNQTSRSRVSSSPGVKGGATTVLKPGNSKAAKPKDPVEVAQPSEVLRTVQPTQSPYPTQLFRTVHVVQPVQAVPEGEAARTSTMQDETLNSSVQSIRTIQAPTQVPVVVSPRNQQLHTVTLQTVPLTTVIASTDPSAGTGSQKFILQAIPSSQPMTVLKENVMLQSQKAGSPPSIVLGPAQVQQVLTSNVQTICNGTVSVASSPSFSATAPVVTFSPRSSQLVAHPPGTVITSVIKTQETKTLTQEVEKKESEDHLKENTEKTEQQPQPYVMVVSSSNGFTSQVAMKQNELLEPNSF
Chain of ETV1 (P50549 whole entry): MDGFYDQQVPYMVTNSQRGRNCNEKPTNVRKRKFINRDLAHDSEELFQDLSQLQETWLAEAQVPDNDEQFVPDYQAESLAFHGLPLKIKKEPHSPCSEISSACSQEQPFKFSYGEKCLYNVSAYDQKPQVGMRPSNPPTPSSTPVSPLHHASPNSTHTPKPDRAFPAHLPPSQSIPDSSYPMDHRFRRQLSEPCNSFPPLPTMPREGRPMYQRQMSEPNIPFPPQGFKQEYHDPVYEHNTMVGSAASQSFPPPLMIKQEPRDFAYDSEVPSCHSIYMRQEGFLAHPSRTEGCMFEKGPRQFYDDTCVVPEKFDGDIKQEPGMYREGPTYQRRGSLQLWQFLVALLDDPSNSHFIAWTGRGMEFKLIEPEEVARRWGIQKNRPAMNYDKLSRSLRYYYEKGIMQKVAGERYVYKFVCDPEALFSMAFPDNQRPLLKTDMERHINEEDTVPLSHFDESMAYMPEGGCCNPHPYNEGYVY
Chain of SPIB (Q01892 whole entry): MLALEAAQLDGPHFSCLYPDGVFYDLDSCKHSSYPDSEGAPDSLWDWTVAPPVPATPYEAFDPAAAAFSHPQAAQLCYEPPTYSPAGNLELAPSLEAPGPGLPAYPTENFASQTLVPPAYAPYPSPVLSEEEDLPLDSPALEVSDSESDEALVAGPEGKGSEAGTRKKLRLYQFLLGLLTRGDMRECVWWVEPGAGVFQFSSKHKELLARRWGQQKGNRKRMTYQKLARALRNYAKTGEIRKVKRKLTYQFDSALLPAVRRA
Chain of HSF1 (Q00613 whole entry): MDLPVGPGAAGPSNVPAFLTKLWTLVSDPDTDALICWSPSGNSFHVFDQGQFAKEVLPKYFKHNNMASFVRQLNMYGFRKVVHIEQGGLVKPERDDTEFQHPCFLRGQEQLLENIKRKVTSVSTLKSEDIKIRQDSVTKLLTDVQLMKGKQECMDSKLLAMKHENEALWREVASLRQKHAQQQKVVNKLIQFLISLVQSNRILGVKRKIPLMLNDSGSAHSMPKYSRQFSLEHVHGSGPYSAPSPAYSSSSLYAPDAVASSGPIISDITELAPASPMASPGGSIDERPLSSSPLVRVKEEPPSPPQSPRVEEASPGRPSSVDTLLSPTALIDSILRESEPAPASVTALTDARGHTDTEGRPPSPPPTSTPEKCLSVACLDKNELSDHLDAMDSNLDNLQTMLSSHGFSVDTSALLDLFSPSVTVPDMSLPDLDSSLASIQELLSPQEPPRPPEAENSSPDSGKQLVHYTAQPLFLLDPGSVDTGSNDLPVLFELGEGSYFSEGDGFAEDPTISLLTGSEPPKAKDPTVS

For TACATG, the binding signal [1] was 1.24 fold enrichment (6-mer frequency, TF over GST control), the binding signal [2] was 1.09 fold enrichment (6-mer frequency, TF over GST control) and the binding signal [3] was 1.14 fold enrichment (6-mer frequency, TF over GST control). For the same sequence, the binding signal [4] was 1.2 fold enrichment (6-mer frequency, TF over GST control), the binding signal [5] was 1.27 fold enrichment (6-mer frequency, TF over GST control) and the binding signal [6] was 1.18 fold enrichment (6-mer frequency, TF over GST control). The binding signal [7] was 1.26 fold enrichment (6-mer frequency, TF over GST control), the binding signal [8] was 1.16 fold enrichment (6-mer frequency, TF over GST control) and the binding signal [9] was 1.3 fold enrichment (6-mer frequency, TF over GST control). For the same sequence, the binding signal [10] was 1.12 fold enrichment (6-mer frequency, TF over GST control), the binding signal [11] was 1.26 fold enrichment (6-mer frequency, TF over GST control) and the binding signal [12] was 1.08 fold enrichment (6-mer frequency, TF over GST control). The binding signal [13] was 1.17 fold enrichment (6-mer frequency, TF over GST control), the binding signal [14] was 1.29 fold enrichment (6-mer frequency, TF over GST control) and the binding signal [15] was 1.24 fold enrichment (6-mer frequency, TF over GST control). The binding signal [16] was 1.24 fold enrichment (6-mer frequency, TF over GST control), the binding signal [17] was 1.28 fold enrichment (6-mer frequency, TF over GST control) and the binding signal [18] was 1.09 fold enrichment (6-mer frequency, TF over GST control). For the same sequence, the binding signal [19] was 1.21 fold enrichment (6-mer frequency, TF over GST control).
